Potency data for 26 compounds are collected here from PubChem BioAssay (Tox21).

“And” between values parts separate entries of the source, which are not always exact repeats. Equal entries are not always repeated. Records with an inconclusive call do not appear. A structure can be active in one record and inactive in another. The source made the active and inactive calls. Unless noted, calls come from the whole dose curve; as a rule, active = well fitted cell-killing curve with a large enough effect in the repeat runs; inconclusive = weak or mixed curves, or effect the other way; inactive = no such curve, though single readings can be large or run the other way.
% is set by controls: 0 for no effect and ±100 for the full control effect; potency is the fitted concentration of half-maximal effect.
Note: nearly all actives have a fitted effect of over 50% in size.

One experiment in a line: qHTS assay to identify small molecule agonists of the vitamin D receptor (VDR) signaling pathway - cell viability counter screen (AID 743224). Conditions: VDR-bla HEK293T viability, CellTiter-Glo luminescence, 16 h; series mostly up to 62.6 µM. An outline of the steps: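 Here cell health was gauged by luminescent ATP detection (CellTiter-Glo, 30 min RT) in VDR-bla cells that had been incubated with test compounds for 16 h at 37C and 5% CO2.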
For orientation: In qHTS, concentration-response curves come from the screen itself.
Take `CC(=O)/C=C/c1ccc2c(c1)OCO2`: the Potency entry was “inactive”.

Regarding `CC(C)Oc1cccc(NC(=O)c2ccccc2C(F)(F)F)c1`, the Potency result was “inactive”.

Turning to `ClC1=C(Cl)[C@]2(Cl)[C@@H]3[C@@H]4C[C@@H]([C@H]5O[C@@H]45)[C@@H]3[C@@]1(Cl)C2(Cl)Cl`, the Potency was 30.6 µM (active).

As for `CC(C)(C)c1cc([N+](=O)[O-])cc(C(C)(C)C)c1O`, the Potency is 12.3 µM (active).

Turning to `Clc1ccc(C(c2ccccc2Cl)C(Cl)(Cl)Cl)cc1` (configuration not stated), the Potency was 43.9 µM (active).

For the compound `ClC1=C(Cl)C2(Cl)C3C(Cl)C=CC3C1(Cl)C2(Cl)Cl` (configuration not stated), the Potency was 43.6 µM (active).

In the case of `CC(=O)OC1(c2ccccc2)CCN(CCc2ccccc2)CC1`, the Potency result is “inactive”.

As to `[Cd+2].[Cl-].[Cl-]`, the Potency is 1.75 µM (active) and 1.23 µM (active).

Take `C=CC(=O)OCC(COC(=O)C=C)(COC(=O)C=C)COC(=O)C=C`: the Potency was 7.76 µM (active).

For the compound `CC1(C)CN=C(NN=C(/C=C/c2ccc(C(F)(F)F)cc2)/C=C/c2ccc(C(F)(F)F)cc2)NC1`, the Potency is 6.92 µM (active).

With `CN(C)[C@@H]1C(=O)C(C(N)=O)=C(O)[C@@]2(O)C(=O)C3=C(O)c4c(O)ccc(Cl)c4[C@@](C)(O)[C@H]3C[C@@H]12`, the Potency entry is “inactive”.

For the compound `Oc1ccc(C(c2ccc(O)cc2)(C(F)(F)F)C(F)(F)F)cc1`, the Potency entry is “inactive and 54.9 µM (active)”.

`c1ccc(Nc2ccc3ccccc3c2)cc1`: the Potency entry was “inactive”.

As to `Clc1ccc(COC(Cn2ccnc2)c2ccc(Cl)cc2Cl)cc1` (configuration not stated), the Potency is 20.4 µM (active) and 13.7 µM (active) and 26.6 µM (active).

With `COc1cccc2c1C(=O)c1c(O)c3c(c(O)c1C2=O)C[C@@](O)(C(=O)CO)CC3OC1CC(N2CCOC(OC)C2)C(O)C(C)O1` (some centres not stated), the Potency entry is “inactive”.

As for `Cn1cc(C2=C(c3cn(C4CCN(Cc5ccccn5)CC4)c4ccccc34)C(=O)NC2=O)c2ccccc21`, the Potency entry was “inactive”.

Turning to `Clc1ccc(CO/N=C(\Cn2ccnc2)c2ccc(Cl)cc2Cl)c(Cl)c1`, the Potency entry is “inactive”.

For `Oc1ccc(C2(c3ccc(O)cc3)CCCCC2)cc1`, the Potency was 46.4 µM (active).

For the compound `CCCCCCCCCCCCCCCC[n+]1ccccc1`, the Potency is 25.7 µM (active) [middle of 4 runs].

On to `CCCCCCCCCCCCCCCC[N+](C)(C)C`, for which the Potency was 21.1 µM (active) and 24.5 µM (active).

On to `ClC(Cl)=C(c1ccc(Cl)cc1)c1ccc(Cl)cc1`, for which the Potency result was “inactive and 38.9 µM (active)”.

The nature of a further experiment: qHTS assay to identify small molecule antagonists of the vitamin D receptor (VDR) signaling pathway - cell viability counter screen (AID 743225). The conditions noted are these: VDR-bla HEK293T viability, CellTiter-Glo luminescence, 16 h; series mostly up to 61 µM. An outline of the steps:
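Same-well multiplex: following 16 h treatment of HEK 293T cells carrying a UAS-driven beta-lactamase reporter with compound and agonist (3 nM final), and a 2 h FRET substrate step, CellTiter-Glo was added and luminescence read after 30 min.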
In the case of `CC(=O)/C=C/c1ccc2c(c1)OCO2`, the Potency result was “inactive”.

In the case of `CC(C)(C)c1cc([N+](=O)[O-])cc(C(C)(C)C)c1O`, the Potency is 12.3 µM (active).

Regarding `ClC1=C(Cl)C2(Cl)C3C(Cl)C=CC3C1(Cl)C2(Cl)Cl` (configuration not stated), the Potency entry was “inactive”.

Regarding `CC(=O)OC1(c2ccccc2)CCN(CCc2ccccc2)CC1`, the Potency result was “inactive”.

For the compound `[Cd+2].[Cl-].[Cl-]`, the Potency was 8.78 µM (active) and 2.45 µM (active).

`C=CC(=O)OCC(COC(=O)C=C)(COC(=O)C=C)COC(=O)C=C`: the Potency is 6.92 µM (active).

Take `CC1(C)CN=C(NN=C(/C=C/c2ccc(C(F)(F)F)cc2)/C=C/c2ccc(C(F)(F)F)cc2)NC1`: the Potency was 11 µM (active).

For `CN(C)[C@@H]1C(=O)C(C(N)=O)=C(O)[C@@]2(O)C(=O)C3=C(O)c4c(O)ccc(Cl)c4[C@@](C)(O)[C@H]3C[C@@H]12`, the Potency entry was “inactive”.

As to `Oc1ccc(C(c2ccc(O)cc2)(C(F)(F)F)C(F)(F)F)cc1`, the Potency entry was “inactive and 38.9 µM (active)”.

As to `c1ccc(Nc2ccc3ccccc3c2)cc1`, the Potency result is “inactive”.

With `Clc1ccc(COC(Cn2ccnc2)c2ccc(Cl)cc2Cl)cc1` (configuration not stated), the Potency was 45.7 µM (active) and 48.8 µM (active).

Take `Oc1ccc(C2(c3ccc(O)cc3)CCCCC2)cc1`: the Potency is 36.8 µM (active).

For the compound `CCCCCCCCCCCCCCCC[n+]1ccccc1`, the Potency was 24.2 µM (active) [middle of 4 runs].

Turning to `ClC(Cl)=C(c1ccc(Cl)cc1)c1ccc(Cl)cc1`, the Potency result is “inactive”.

With `CSCCCN=C=S`, the Potency result is “inactive”.

A short description of the next experiment: qHTS assay to identify small molecule agonists of the endoplasmic reticulum stress response signaling pathway - cell viability counter screen (AID 1159517; calls by dose curve). The conditions noted are these: ESRE-bla HeLa viability, CellTiter-Glo luminescence, 5 h; series mostly up to 61 µM. An outline of the steps: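 Cells, HeLa ESRE-bla; density, 1,500/well; dosing, 5 hr at 37 C, 5% CO2; readout, CellTiter-Glo luminescence after 30 min RT.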
Regarding `CC(=O)/C=C/c1ccc2c(c1)OCO2`, the Potency entry was “inactive”.

Take `CC(C)Oc1cccc(NC(=O)c2ccccc2C(F)(F)F)c1`: the Potency result is “inactive”.

With `ClC1=C(Cl)[C@]2(Cl)[C@@H]3[C@@H]4C[C@@H]([C@H]5O[C@@H]45)[C@@H]3[C@@]1(Cl)C2(Cl)Cl`, the Potency is 54.9 µM (active).

As for `CC(C)(C)c1cc([N+](=O)[O-])cc(C(C)(C)C)c1O`, the Potency entry was “inactive”.

On to `Clc1ccc(C(c2ccccc2Cl)C(Cl)(Cl)Cl)cc1` (configuration not stated), for which the Potency was 43.9 µM (active).

Consider `CC[C@H]1C[C@@H]2C[C@H]3c4[nH]c5ccc(OC)cc5c4CCN(C2)[C@@H]13`, for which the Potency result is “inactive”.

For the compound `CCC(C)c1cc([N+](=O)[O-])cc([N+](=O)[O-])c1OC(=O)C=C(C)C` (configuration not stated), the Potency entry was “inactive”.

With `ClC1=C(Cl)C2(Cl)C3C(Cl)C=CC3C1(Cl)C2(Cl)Cl` (configuration not stated), the Potency was 55.2 µM (active).

On to `CC(=O)OC1(c2ccccc2)CCN(CCc2ccccc2)CC1`, for which the Potency entry is “inactive”.

Take `Cc1cc(C(C)(C)c2cc(C)c(O)c(C)c2)cc(C)c1O`: the Potency was 59.6 µM (active).

Consider `[Cd+2].[Cl-].[Cl-]`, for which the Potency result is “inactive”.

Regarding `C=CC(=O)OCC(COC(=O)C=C)(COC(=O)C=C)COC(=O)C=C`, the Potency is 12.3 µM (active).

`CC1(C)CN=C(NN=C(/C=C/c2ccc(C(F)(F)F)cc2)/C=C/c2ccc(C(F)(F)F)cc2)NC1`: the Potency was 49 µM (active).

Consider `CC(=O)C(Cl)(Cl)Cl`, for which the Potency entry is “inactive”.

In the case of `CN(C)[C@@H]1C(=O)C(C(N)=O)=C(O)[C@@]2(O)C(=O)C3=C(O)c4c(O)ccc(Cl)c4[C@@](C)(O)[C@H]3C[C@@H]12`, the Potency entry was “inactive”.

Take `Oc1ccc(C(c2ccc(O)cc2)(C(F)(F)F)C(F)(F)F)cc1`: the Potency was 49 µM (active).

With `c1ccc(Nc2ccc3ccccc3c2)cc1`, the Potency entry is “inactive”.

In the case of `Clc1ccc(COC(Cn2ccnc2)c2ccc(Cl)cc2Cl)cc1` (configuration not stated), the Potency is 61.4 µM (active).

As for `COc1cccc2c1C(=O)c1c(O)c3c(c(O)c1C2=O)C[C@@](O)(C(=O)CO)CC3OC1CC(N2CCOC(OC)C2)C(O)C(C)O1` (some centres not stated), the Potency was 0.952 µM (active).

For `Cn1cc(C2=C(c3cn(C4CCN(Cc5ccccn5)CC4)c4ccccc34)C(=O)NC2=O)c2ccccc21`, the Potency entry is “inactive”.

With `Clc1ccc(CO/N=C(\Cn2ccnc2)c2ccc(Cl)cc2Cl)c(Cl)c1`, the Potency is 23.9 µM (active).

For the compound `Oc1ccc(C2(c3ccc(O)cc3)CCCCC2)cc1`, the Potency was 46.4 µM (active).

`CCCCCCCCCCCCCCCC[n+]1ccccc1`: the Potency was 34.7 µM (active) and 34.2 µM (active) and 12 µM (active).

On to `CCCCCCCCCCCCCCCC[N+](C)(C)C`, for which the Potency is 23.7 µM (active) and 43.6 µM (active).

Take `ClC(Cl)=C(c1ccc(Cl)cc1)c1ccc(Cl)cc1`: the Potency is 54.9 µM (active).

For the compound `CSCCCN=C=S`, the Potency was 19.5 µM (active).
